Some test systems named below: NCI-H23 lung; NCI-H226 lung; NCI-H322M lung; HOP-62 NSCLC; NCI-H460 lung; NCI-H522 lung; A549/ATCC NSCLC; 786-0 renal; COLO 205 colon; DU-145 prostate; K-562 leukemia; MALME-3M melanoma; MDA-MB-231 breast; SF-268 CNS; SF-295 CNS; SF-539 CNS; UACC-257 melanoma; M14 melanoma; RXF 393 renal; HOP-92 NSCLC.
Common to all, as to experiment: NCI-60 one-dose screen, 48 h (100 = growth as untreated, 0 = no growth, -100 = all killed)
What all share (conditions): 10 µM unless noted

In PubChem BioAssay (NCI) one finds growth data, which are given here for nine compounds.

About 83,000 compounds went through this panel and 20% of them were active in at least one assay; those are over-represented in the sample as a whole.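 Treatment: one concentration, 48 hours, 96-well format. Scoring: percent growth, with anything below 10 considered active.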 Unmarked numbers belong to inactive results. Activity calls are given as the source filed them.

As for `CCNC(=O)c1[nH]cc(-c2ccc(OC)cc2)c1-c1cc(OC)c(OC)c(OC)c1`, the growth with NCI-H23 lung was 60.3%; in the assay with NCI-H226 lung, 83%; in the assay with NCI-H322M lung, 51.6%; in the assay on HOP-62 NSCLC, 45%; with NCI-H460 lung, 13.7%; with NCI-H522 lung, 17.6%. Also, the growth with A549/ATCC NSCLC is 51.1%; in the assay with 786-0 renal, 47.5%; in the assay with COLO 205 colon, 32.5%; in the assay with DU-145 prostate it was 69.3%; with K-562 leukemia, 12.1%; with MALME-3M melanoma it was 35.4%. For the same compound, the growth in the assay with MDA-MB-231 breast is 74.5%; in the assay with SF-268 CNS, 58.8%; with SF-295 CNS, 30.3%; in the assay on SF-539 CNS, 29.1%; in the assay on UACC-257 melanoma it was 81.3%; in the assay with M14 melanoma, 51.4%.
For `Nc1ccccc1NC(=O)c1ccc(CN2CCC/C(=C\c3cccc(Cl)c3)C2=O)cc1`, the growth with NCI-H23 lung is 21.1%; in the assay with NCI-H226 lung, 40%; with NCI-H322M lung it was 40.8%; with HOP-62 NSCLC, 19%; in the assay on NCI-H460 lung it was 7.66% (active); in the assay on NCI-H522 lung, -32% (active). Further, the growth is 33% in the assay with A549/ATCC NSCLC; 14.2% with 786-0 renal; -51.8% (active) in the assay on COLO 205 colon; 8.37% (active) with DU-145 prostate; 4.21% (active) in the assay on K-562 leukemia; 63.7% with MALME-3M melanoma. Besides, the growth in the assay with MDA-MB-231 breast was -2.78% (active); in the assay on RXF 393 renal, 20.6%; in the assay on SF-268 CNS, 3.92% (active); with SF-295 CNS it was 25.5%; in the assay on SF-539 CNS it was 5.47% (active); in the assay with UACC-257 melanoma it was 37.7%. Further, in the assay on M14 melanoma, the growth was 24%.
`Cn1c(COC(=O)NCCc2ccccn2)nc2c(N3CCOCC3)nc(Cl)nc21`: the growth in the assay with NCI-H23 lung is 16.9%; in the assay on NCI-H226 lung, 25.2%; in the assay with NCI-H322M lung, 78.9%; with HOP-62 NSCLC, 42.3%; in the assay with NCI-H460 lung it was 38.3%; in the assay with NCI-H522 lung, -24% (active). The growth in the assay with A549/ATCC NSCLC is 44.2%; with 786-0 renal it was -74.7% (active); in the assay with COLO 205 colon it was -41.1% (active); in the assay on DU-145 prostate, 8% (active); with K-562 leukemia, 2.75% (active); with MALME-3M melanoma it was -71.2% (active). The growth with MDA-MB-231 breast was -64.5% (active); in the assay on SF-268 CNS, 46%; in the assay on SF-295 CNS, 71.7%; with SF-539 CNS it was -19.8% (active); in the assay with UACC-257 melanoma, 18.1%; in the assay on M14 melanoma, -59.2% (active).
For the compound `COc1cc(C2NC(c3cc(OC)c(OC)c(OC)c3)C(C#N)(C#N)C2(C#N)C#N)cc(OC)c1OC` (stereo not drawn), the growth with NCI-H23 lung was 101%; with NCI-H226 lung, 91.5%; in the assay on NCI-H322M lung, 100%; with HOP-62 NSCLC, 94.8%; in the assay on NCI-H460 lung, 104%; with NCI-H522 lung, 95.6%. For the same compound, the growth with A549/ATCC NSCLC is 103%; in the assay on 786-0 renal, 97%; with COLO 205 colon, 101%; in the assay on DU-145 prostate, 102%; in the assay with K-562 leukemia it was 109%; in the assay on MALME-3M melanoma, 96%. The growth in the assay with MDA-MB-231 breast was 97.3%; in the assay with RXF 393 renal, 114%; in the assay on SF-268 CNS, 105%; with SF-295 CNS it was 99.8%; in the assay with SF-539 CNS it was 95.8%; in the assay on UACC-257 melanoma it was 106%. In the assay on M14 melanoma, the growth is 92.9%.
With `Cc1cc(Nc2cccc(C(F)(F)F)c2)n2c(nc3ccccc32)c1C#N`, the growth in the assay with NCI-H23 lung is 25.1%; with NCI-H226 lung it was 40.1%; with NCI-H322M lung, 36.9%; in the assay on HOP-62 NSCLC, 53.6%; with NCI-H460 lung it was 17%; with A549/ATCC NSCLC it was 43.7%. Also, the growth is 58.9% with 786-0 renal; 36.9% in the assay on COLO 205 colon; 53.9% in the assay with DU-145 prostate; 22.1% in the assay with K-562 leukemia; 60.6% with MALME-3M melanoma; 54.2% with MDA-MB-231 breast. The growth was 61.3% in the assay on RXF 393 renal; 51.3% in the assay with SF-268 CNS; 53.9% with SF-295 CNS; 40.9% in the assay with SF-539 CNS; 11.9% in the assay on UACC-257 melanoma; 54.4% with M14 melanoma.
On to `CN1CCN(C(=O)[C@]2(C)CC[C@]3(C)CC[C@]4(C)C(=CC(=O)[C@@H]5[C@@]6(C)CCC(=O)NC(C)(C)[C@@H]6CC[C@]54C)[C@@H]3C2)CC1`, for which the growth in the assay with NCI-H23 lung is 100%; with NCI-H226 lung, 91.8%; in the assay on NCI-H322M lung, 107%; with HOP-62 NSCLC, 89.2%; in the assay on NCI-H460 lung, 102%; with NCI-H522 lung, 90.6%. In addition, the growth is 94.4% in the assay with A549/ATCC NSCLC; 93.5% in the assay with 786-0 renal; 110% in the assay on COLO 205 colon; 97.6% in the assay on DU-145 prostate; 95.9% with MALME-3M melanoma; 107% in the assay with MDA-MB-231 breast. Also, the growth was 94.3% with SF-268 CNS; 98.3% with SF-295 CNS; 92% in the assay on SF-539 CNS; 103% in the assay with UACC-257 melanoma; 105% in the assay on M14 melanoma.
In the case of `COc1cnccc1-c1nc2ccc3[nH]ncc3c2c2c1CCCC2`, the growth with NCI-H23 lung was 67.1%; in the assay on NCI-H226 lung, 67%; in the assay on NCI-H322M lung, 67.1%; with HOP-62 NSCLC it was 61%; with NCI-H460 lung, 44.7%; in the assay with NCI-H522 lung, 30.6%. Further, the growth was 47.6% in the assay with A549/ATCC NSCLC; 49% in the assay with 786-0 renal; 55.3% in the assay on COLO 205 colon; 62.7% in the assay on DU-145 prostate; 42.2% in the assay on K-562 leukemia; 73.8% in the assay on MALME-3M melanoma. Besides, the growth was 68.2% with MDA-MB-231 breast; 61.3% with SF-268 CNS; 60.5% in the assay on SF-295 CNS; 35.7% in the assay with SF-539 CNS; 87.5% in the assay with UACC-257 melanoma; 46.3% in the assay with M14 melanoma.
For the compound `CC(=O)c1c(-c2ccc(OC(F)(F)F)cc2)nc2ccccn12`, the growth in the assay on NCI-H23 lung was 95.4%; with NCI-H226 lung, 91%; in the assay with NCI-H322M lung, 90.4%; with HOP-62 NSCLC it was 88.9%; with HOP-92 NSCLC, 91%; in the assay on NCI-H522 lung, 51.5%. For the same compound, the growth in the assay with A549/ATCC NSCLC was 62.8%; with 786-0 renal, 99%; in the assay on COLO 205 colon, 95.8%; in the assay with DU-145 prostate it was 101%; with K-562 leukemia, 113%; with MALME-3M melanoma, 88.9%. Besides, the growth in the assay with MDA-MB-231 breast was 94%; in the assay with RXF 393 renal it was 108%; with SF-268 CNS, 94.3%; in the assay on SF-295 CNS it was 90.2%; with SF-539 CNS it was 92.3%; in the assay with UACC-257 melanoma it was 81.8%. Besides, in the assay with M14 melanoma, the growth was 89.8%.
Consider `COc1c(Cl)cc(Cl)c2ccc(C=C3C(=O)NC(=S)NC3=O)nc12`, for which the growth with NCI-H23 lung was 101%; in the assay on NCI-H226 lung it was 100%; in the assay with NCI-H322M lung, 113%; with HOP-62 NSCLC it was 93.7%; in the assay with NCI-H522 lung, 92%; in the assay on A549/ATCC NSCLC it was 104%. The growth in the assay on 786-0 renal is -90.9% (active); with COLO 205 colon it was 113%; in the assay with DU-145 prostate it was 115%; in the assay with K-562 leukemia, 102%; with MALME-3M melanoma it was 106%; with MDA-MB-231 breast, 113%. For the same compound, the growth is 99.8% with SF-268 CNS; 102% with SF-295 CNS; 101% with SF-539 CNS; 102% in the assay on UACC-257 melanoma; -56.2% (active) in the assay on M14 melanoma.
